Holding throughout (conditions): mRNA level, 48 h; actives raise or lower the signal
Read-out in assay [1]: ABC Transporter (ABCC2), ABCC2 (gene 1244)
In words: LTEA_HepaRG_ABCC2: Life Technologies and Expression Analysis (LTEA) Assay for ABC Transporter (ABCC2) using HepaRG (AID 2283464). In a few lines: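 Gene expression of ABCC2 was determined by qRT-PCR in HepaRG cells exposed 48 h to chemicals (highest 100 uM, half-log dilutions). Activity was fitted in both directions relative to 0.5% DMSO vehicle.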

Read-out in assay [2]: Peroxisomal acyl-coenzyme A oxidase 1 (ACOX1) gene, ACOX1 (gene 51)
Description: LTEA_HepaRG_ACOX1: Life Technologies and Expression Analysis (LTEA) Assay for Peroxisomal acyl-coenzyme A oxidase 1 (ACOX1) gene using HepaRG (AID 2283467). The gist of the method:
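HepaRG, 48 h chemical exposure, 8-pt half-log series from 100 uM top, 0.5% DMSO vehicle, duplicates. Readout: ACOX1 mRNA by Fluidigm qRT-PCR, housekeeping-normalized; bidirectional fit vs DMSO baseline.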

Read-out in assay [3]: Alkaline Phosphatase, Placental (ALPP) gene, ALPP (gene 250)
In words: LTEA_HepaRG_ALPP: Life Technologies and Expression Analysis (LTEA) Assay for Alkaline Phosphatase, Placental (ALPP) gene using HepaRG (AID 2283468).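 As to AC50: differentiated human HepaRG liver cells in serum-free induction medium; ALPP transcript by TaqMan qRT-PCR normalized to ACTB GAPDH and POLR2A.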 In a few lines:
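Expression of ALPP was quantified by qRT-PCR against three housekeeping genes in human HepaRG cultures treated for 48 h with an eight-point concentration series up to 100 uM. Activity in either direction was fitted relative to 0.5% DMSO.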

Read-out in assay [4]: Bcl-2 (BAD) gene, BAD (gene 572)
Description: LTEA_HepaRG_BAD: Life Technologies and Expression Analysis (LTEA) Assay for Bcl-2 (BAD) gene using HepaRG (AID 2283469). The gist of the method:
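HepaRG, 48 h exposure, 8-pt half-log curve from 100 uM in 0.5% DMSO, duplicates. Readout: TaqMan qRT-PCR for BAD mRNA, housekeeping-normalised (ACTB/GAPDH/POLR2A); gain or loss fitted against DMSO baseline.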

Read-out in assay [5]: adenosine kinase (ADK) gene, ADK (gene 132)
Description: LTEA_HepaRG_ADK: Life Technologies and Expression Analysis (LTEA) Assay for adenosine kinase (ADK) gene using HepaRG (AID 2283471). The gist of the method:
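ADK expression quantified by qRT-PCR, normalised to three housekeeping genes, after 48 h exposure of HepaRG cells to eight concentrations (top 100 uM, half-log steps, duplicate, 0.5% DMSO). Up- or down-regulation fitted relative to vehicle.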

Read-out in assay [6]: Alpha-fetoprotein (AFP) gene, AFP (gene 174)
Description: LTEA_HepaRG_AFP: Life Technologies and Expression Analysis (LTEA) Assay for Alpha-fetoprotein (AFP) gene using HepaRG (AID 2283472). The gist of the method: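 Chemicals were tested on differentiated HepaRG cells for 48 hours at eight concentrations up to 100 uM, with 0.5% DMSO as vehicle. AFP expression was then quantified by qRT-PCR and analyzed for gain or loss relative to DMSO.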

Read-out in assay [7]: BCL2L11 (gene 10018)
In words: LTEA_HepaRG_BCL2L11: Life Technologies and Expression Analysis (LTEA) Assay for Bcl-2 (BCL2L11) gene using HepaRG (AID 2283473). The gist of the method: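 Cells were plated, cultured 48 h, switched to serum-free induction medium, then dosed in duplicate for 48 h at eight half-log concentrations up to 100 uM. Lysates underwent RNA isolation and TaqMan qRT-PCR; gain or loss versus DMSO was fitted.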

Read-out in assay [8]: Apolipoprotein A-V (APOA5) gene, APOA5 (gene 116519)
Description: LTEA_HepaRG_APOA5: Life Technologies and Expression Analysis (LTEA) Assay for Apolipoprotein A-V (APOA5) gene using HepaRG (AID 2283474). In a few lines:
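Human liver HepaRG cells are treated 48 h with test chemicals (100 uM top, half-log dilutions, 0.5% DMSO). APOA5 mRNA induction or loss is measured by qRT-PCR relative to vehicle.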

Read-out in assay [9]: Apoptosis regulator Bcl-2 (Homo sapiens) (UniProt P10415)
In words: LTEA_HepaRG_BCL2: Life Technologies and Expression Analysis (LTEA) Assay for Bcl-2 gene using HepaRG (AID 2283475). The gist of the method:
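Plated human HepaRG cells are exposed to test chemicals for 48 h across eight concentrations from 100 uM downward in half-log steps (0.5% DMSO). BCL2 expression is then measured by qRT-PCR with housekeeping normalisation and fitted bidirectionally against vehicle.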

Read-out in assay [10]: Bcl-2 (BID) gene, BID (gene 637)
In words: LTEA_HepaRG_BID: Life Technologies and Expression Analysis (LTEA) Assay for Bcl-2 (BID) gene using HepaRG (AID 2283476). The gist of the method:
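Cells are plated, cultured 48 h, switched to serum-free induction medium, then dosed 48 h (100 uM top, half-log steps, 0.5% DMSO). RNA is isolated and BID expression read by qRT-PCR.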

Read-out in assay [11]: Caspase-3 (Homo sapiens) (UniProt P42574)
In words: LTEA_HepaRG_CASP3: Life Technologies and Expression Analysis (LTEA) Assay for cysteine-aspartic acid protease (CASP3) using HepaRG (AID 2283477). In a few lines:
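In HepaRG liver cells dosed for 48 h at up to 100 uM (eight-point, duplicate), CASP3 expression changes are scored by qRT-PCR. Activity is fitted in both directions with 0.5% DMSO as baseline.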

Read-out in assay [12]: Cytochrome P450 (CYP1A2), CYP1A2 (gene 1544)
In words: LTEA_HepaRG_CYP1A2: Life Technologies and Expression Analysis (LTEA) Assay for Cytochrome P450 (CYP1A2) using HepaRG (AID 2283479).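 As to AC50: TaqMan qRT-PCR transcript level normalized to ACTB GAPDH and POLR2A.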 The gist of the method: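 Assesses CYP1A2 mRNA in human HepaRG liver cells after 48 h chemical exposure at up to 100 uM. Values come from qRT-PCR with bidirectional curve fitting relative to DMSO.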

Read-out in assay [13]: cysteine-aspartic acid protease (CASP8), CASP8 (gene 841)
Description: LTEA_HepaRG_CASP8: Life Technologies and Expression Analysis (LTEA) Assay for cysteine-aspartic acid protease (CASP8) using HepaRG (AID 2283480). In a few lines:
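qRT-PCR readout of CASP8 mRNA, normalized to three housekeeping genes, after 48 h chemical exposure of HepaRG cells; 8-point half-log series, top 100 uM, 0.5% DMSO vehicle. Bidirectional curve fitting against DMSO baseline.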

Read-out in assay [14]: Cytochrome P450 (CYP2B6), CYP2B6 (gene 1555)
In words: LTEA_HepaRG_CYP2B6: Life Technologies and Expression Analysis (LTEA) Assay for Cytochrome P450 (CYP2B6) using HepaRG (AID 2283481). In a few lines:
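Using 48 h treatment of HepaRG cells in serum-free induction medium, concentrations spanned half-log steps from 100 uM in 0.5% DMSO vehicle. CYP2B6 mRNA induction or loss is scored by qRT-PCR against DMSO.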

Read-out in assay [15]: Cytochrome P450 2C19 (Homo sapiens) (UniProt P33261)
In words: LTEA_HepaRG_CYP2C19: Life Technologies and Expression Analysis (LTEA) Assay for CYP2C19 using HepaRG (AID 2283482). The gist of the method:
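Human HepaRG liver cells received test chemicals for 48 h (highest 100 uM, half-log dilutions in 0.5% DMSO). CYP2C19 mRNA induction or loss is read by multiplexed qRT-PCR and fitted in both directions versus vehicle.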

Read-out in assay [16]: Broad substrate specificity ATP-binding cassette transporter ABCG2 (Homo sapiens) (UniProt Q9UNQ0)
In words: LTEA_HepaRG_ABCG2: Life Technologies and Expression Analysis (LTEA) Assay for ABC Transporter (ABCG2) using HepaRG (AID 2283465). The gist of the method:
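HepaRG, 48 h exposure, 8-pt half-log series from 100 uM, 0.5% DMSO vehicle, duplicates. Readout: ABCG2 transcript by qRT-PCR (Fluidigm array), housekeeping-normalized; bidirectional curve fit relative to DMSO baseline.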

Read-out in assay [17]: Cytochrome P450 (CYP24A1), CYP24A1 (gene 1591)
In words: LTEA_HepaRG_CYP24A1: Life Technologies and Expression Analysis (LTEA) Assay for Cytochrome P450 (CYP24A1) using HepaRG (AID 2283478). In a few lines:
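Human liver HepaRG cultures receive each chemical for 48 h across an eight-point half-log series topping at 100 uM in 0.5% DMSO. Induction or suppression of CYP24A1 mRNA is scored relative to vehicle after housekeeping-gene normalization.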

Read-out in assay [18]: CYP2C8 (gene 1558)
Description: LTEA_HepaRG_CYP2C8: Life Technologies and Expression Analysis (LTEA) Assay for CYP2C8 using HepaRG (AID 2283483). The gist of the method:
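HepaRG (human liver line), 48 h chemical exposure, 8-pt half-log series from 100 uM, 0.5% DMSO vehicle. Readout: CYP2C8 transcript by qRT-PCR, housekeeping-normalized. Bidirectional fit vs DMSO baseline.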

Molecules are shown by their SMILES. The source made the active and inactive calls. The calls were made as follows: active = hit-call score of the fitted dose curve at least 0.9, where 1 is the maximum; inactive = score below 0.9.

Sequence of Cytochrome P450 2C19 (Homo sapiens) (P33261 whole entry, looked up): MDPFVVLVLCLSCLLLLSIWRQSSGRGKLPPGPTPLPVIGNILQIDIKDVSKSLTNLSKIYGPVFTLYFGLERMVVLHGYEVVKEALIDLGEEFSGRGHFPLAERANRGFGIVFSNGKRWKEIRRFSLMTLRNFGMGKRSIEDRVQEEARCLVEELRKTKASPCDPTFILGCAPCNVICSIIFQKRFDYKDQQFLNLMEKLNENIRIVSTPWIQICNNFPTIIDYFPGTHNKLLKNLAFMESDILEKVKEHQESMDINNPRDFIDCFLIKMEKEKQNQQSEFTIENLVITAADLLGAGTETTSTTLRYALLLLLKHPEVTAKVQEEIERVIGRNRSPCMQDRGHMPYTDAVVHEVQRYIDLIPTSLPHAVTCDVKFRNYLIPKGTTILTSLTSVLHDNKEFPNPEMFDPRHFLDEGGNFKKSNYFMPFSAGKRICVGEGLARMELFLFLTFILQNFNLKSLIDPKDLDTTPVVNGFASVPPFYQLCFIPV
Sequence of Apoptosis regulator Bcl-2 (Homo sapiens) (P10415 whole entry, looked up): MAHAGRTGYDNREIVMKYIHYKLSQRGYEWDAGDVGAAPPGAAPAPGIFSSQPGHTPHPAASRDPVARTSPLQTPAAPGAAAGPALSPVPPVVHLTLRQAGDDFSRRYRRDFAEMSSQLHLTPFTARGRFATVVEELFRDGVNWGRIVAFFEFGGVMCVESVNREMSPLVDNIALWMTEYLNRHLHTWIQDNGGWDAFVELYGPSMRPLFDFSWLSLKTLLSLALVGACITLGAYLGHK
Sequence of Caspase-3 (Homo sapiens) (P42574 whole entry, looked up): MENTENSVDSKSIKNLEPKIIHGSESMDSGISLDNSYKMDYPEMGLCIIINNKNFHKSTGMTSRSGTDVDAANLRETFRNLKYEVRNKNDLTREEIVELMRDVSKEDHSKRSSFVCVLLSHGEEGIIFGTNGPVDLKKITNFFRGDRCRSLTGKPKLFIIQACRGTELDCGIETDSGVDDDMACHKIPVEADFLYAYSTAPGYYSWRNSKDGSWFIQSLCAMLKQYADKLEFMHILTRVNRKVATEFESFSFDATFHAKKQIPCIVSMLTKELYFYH
Sequence of Broad substrate specificity ATP-binding cassette transporter ABCG2 (Homo sapiens) (Q9UNQ0 whole entry, looked up): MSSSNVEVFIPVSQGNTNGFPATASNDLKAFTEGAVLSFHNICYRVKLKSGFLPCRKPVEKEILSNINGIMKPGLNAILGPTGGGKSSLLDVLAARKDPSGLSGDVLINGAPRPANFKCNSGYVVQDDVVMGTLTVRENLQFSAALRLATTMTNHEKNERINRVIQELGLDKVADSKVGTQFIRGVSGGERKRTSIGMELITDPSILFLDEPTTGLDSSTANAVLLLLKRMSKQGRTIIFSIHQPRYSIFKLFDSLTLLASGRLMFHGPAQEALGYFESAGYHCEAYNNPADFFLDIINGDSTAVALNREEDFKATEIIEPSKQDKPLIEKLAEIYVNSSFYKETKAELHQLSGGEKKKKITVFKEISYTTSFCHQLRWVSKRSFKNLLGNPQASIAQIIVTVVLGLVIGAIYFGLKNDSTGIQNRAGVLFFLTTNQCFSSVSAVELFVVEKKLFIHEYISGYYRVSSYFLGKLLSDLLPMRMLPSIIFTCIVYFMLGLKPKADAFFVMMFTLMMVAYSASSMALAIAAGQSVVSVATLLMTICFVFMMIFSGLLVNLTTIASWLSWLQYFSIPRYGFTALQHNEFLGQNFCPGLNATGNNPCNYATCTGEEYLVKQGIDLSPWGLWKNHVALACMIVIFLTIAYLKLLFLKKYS

Turning to `c1ccc(Nc2ccccc2)cc1`, the compound was classed as inactive in [1], in [2], in assay [3], in assay [4], in [5] and in assay [6]. For the same compound, the call in assay [7], in assay [8], in [9], in assay [10], in assay [11] and in [12] was inactive. Also, the outcome in [13] and in [15] was inactive. Besides, the AC50 in assay [14] is 24.9 µM (active).
As to `N#CSCSc1nc2ccccc2s1`, the compound was called inactive in assay [1], in [16], in [2], in [4], in assay [5] and in assay [7]. In addition, the result in assay [8], in [9], in [10], in [11], in assay [12] and in assay [13] was inactive. For the same compound, the compound was called inactive in assay [14] and in [15]. Besides, the AC50 in assay [3] was 40.3 µM (active); in [17], 12.4 µM (active).
Consider `COc1c(Cl)ccc(Cl)c1C(=O)O`, for which the outcome in assay [1], in assay [16], in assay [2], in [3], in [4] and in [5] was inactive. Also, the compound was classed as inactive in [7], in assay [8], in assay [9], in [10], in assay [11] and in [12]. Besides, the call in assay [13], in [14] and in assay [15] was inactive.
With `CCCCC(CC)CN1C(=O)C2C3C=CC(C3)C2C1=O` (stereo not drawn), the compound was classed as inactive in assay [1], in assay [2], in [4], in assay [5], in assay [7] and in [9]. The call in assay [10], in [11] and in [13] was inactive. For the same compound, the AC50 was 13.2 µM (active) in [16]; 65.4 µM (active) in assay [3]; 79.3 µM (active) in assay [8]; 82.3 µM (active) in assay [12]; 88.6 µM (active) in assay [14]; 92 µM (active) in [15]. Moreover, the AC50 in assay [18] is 88.3 µM (active).
With `C#C[C@]1(O)CC[C@H]2[C@@H]3CCC4=CC(=O)CC[C@@H]4[C@H]3CC[C@@]21CC`, the call in assay [1], in [16], in assay [2], in assay [3], in assay [4] and in [5] was inactive. Moreover, the compound was called inactive in [7], in [8], in assay [9], in assay [10], in assay [11] and in assay [12]. Also, the compound was classed as inactive in [13] and in assay [14]. In addition, in assay [15], the AC50 was 5.47 µM (active).
Consider `O=C(O)c1ccccc1`, for which the compound was called inactive in assay [1], in assay [16], in assay [2], in [3], in assay [4] and in assay [5]. Also, the compound was classed as inactive in [6], in [7], in [8], in assay [9], in assay [10] and in [11]. For the same compound, the outcome in assay [12], in assay [13], in assay [14] and in assay [15] was inactive.
Regarding `CCOC(=O)c1ccc(O)cc1`, the result in assay [1], in assay [16], in assay [2], in assay [3], in assay [4] and in assay [5] was inactive. Further, the result in assay [6], in [7], in assay [8], in [9], in [10] and in assay [11] was inactive. In addition, the compound was called inactive in assay [12], in assay [13] and in assay [14].

The AC50 is the concentration giving half of the maximal activity seen.

The values above are taken from PubChem BioAssay (EPA / NIEHS).
